# According to article PMC7862700, “An all-to-all approach to the identification of sequence-specific readers for epigenetic DNA modifications on cytosine”:
# Columns and labels:
# Assay in all cases: DAPPL (digital affinity profiling via proximity ligation, sequencing); 10 mM Tris-HCl pH 7.5, 50 mM NaCl, 1 mM DTT, 4% glycerol, room temperature, 30 min; GST-TFs on glutathione beads, 16-mer random dsDNA library, 0.1% formaldehyde crosslink after washing; high values mean tight binding
# [1] = biological target: T1, FEV (Homo sapiens, UniProt Q99581 1-238); settings: protein: recombinant; tags: N-terminal GST; dsDNA, one strand shown
# T1 sequence: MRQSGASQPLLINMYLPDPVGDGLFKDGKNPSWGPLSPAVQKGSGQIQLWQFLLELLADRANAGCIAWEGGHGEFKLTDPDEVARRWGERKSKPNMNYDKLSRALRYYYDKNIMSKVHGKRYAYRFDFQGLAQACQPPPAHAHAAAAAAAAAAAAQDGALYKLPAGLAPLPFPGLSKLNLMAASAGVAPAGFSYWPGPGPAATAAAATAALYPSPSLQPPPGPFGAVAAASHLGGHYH
# In short: (§1)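 Binding signal is each hexamer's read frequency for a factor divided by its frequency in the tag-only sample. The factors were GST-fused human transcription factors from yeast, captured on glutathione beads, DNA-barcoded and pooled with that sample. Pools were incubated with 200 nmole of a random double-stranded 16-mer DNA library in Tris/NaCl/DTT/glycerol buffer at room temperature for 30 min, then washed, crosslinked with 0.1% formaldehyde, proximity-ligated with BsaI/T4 ligase (1 h, 37 °C), PCR-amplified and sequenced on an Illumina NextSeq500.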
# [2] = biological target: ETV5 (Homo sapiens, UniProt P41161 1-510); settings: protein: recombinant; tags: N-terminal GST; dsDNA, one strand shown
# In short: as §1
# [3] = biological target: HSF1 (Homo sapiens, UniProt Q00613 1-529); settings: protein: recombinant; tags: N-terminal GST; chain copies: 3; dsDNA, one strand shown
# In short: as §1
# [4] = biological target: T2, SPIC (Homo sapiens, UniProt Q8N5J4 1-248); settings: protein: recombinant; tags: N-terminal GST; dsDNA, one strand shown
# T2 sequence: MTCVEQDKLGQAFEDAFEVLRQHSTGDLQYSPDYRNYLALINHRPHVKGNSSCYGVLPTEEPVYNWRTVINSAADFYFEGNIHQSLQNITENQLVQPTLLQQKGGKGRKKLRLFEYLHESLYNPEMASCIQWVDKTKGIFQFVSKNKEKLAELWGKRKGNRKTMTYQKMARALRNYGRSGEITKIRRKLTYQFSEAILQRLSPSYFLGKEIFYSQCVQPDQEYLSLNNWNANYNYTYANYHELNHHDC
# In short: as §1
# [5] = biological target: ELF4 (Homo sapiens, UniProt Q99607 1-663); settings: protein: recombinant; tags: N-terminal GST; dsDNA, one strand shown
# In short: as §1
# [6] = biological target: T3, ELK4 (Homo sapiens, UniProt P28324-2 1-405); settings: protein: recombinant; tags: N-terminal GST; dsDNA, one strand shown
# T3 sequence: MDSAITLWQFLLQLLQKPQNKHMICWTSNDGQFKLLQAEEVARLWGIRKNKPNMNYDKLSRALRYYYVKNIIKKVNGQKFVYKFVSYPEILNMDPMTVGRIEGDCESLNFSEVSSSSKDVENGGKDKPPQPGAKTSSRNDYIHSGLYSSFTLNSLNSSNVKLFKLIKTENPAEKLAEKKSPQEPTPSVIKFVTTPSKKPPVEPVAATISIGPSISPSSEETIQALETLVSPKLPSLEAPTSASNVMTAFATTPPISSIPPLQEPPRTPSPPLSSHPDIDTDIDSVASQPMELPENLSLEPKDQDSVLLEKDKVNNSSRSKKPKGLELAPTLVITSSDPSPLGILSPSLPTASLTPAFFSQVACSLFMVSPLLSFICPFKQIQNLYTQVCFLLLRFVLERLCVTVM
# In short: as §1
# [7] = biological target: T4, ETV2 (Homo sapiens, UniProt O00321 1-342); settings: protein: recombinant; tags: N-terminal GST; dsDNA, one strand shown
# T4 sequence: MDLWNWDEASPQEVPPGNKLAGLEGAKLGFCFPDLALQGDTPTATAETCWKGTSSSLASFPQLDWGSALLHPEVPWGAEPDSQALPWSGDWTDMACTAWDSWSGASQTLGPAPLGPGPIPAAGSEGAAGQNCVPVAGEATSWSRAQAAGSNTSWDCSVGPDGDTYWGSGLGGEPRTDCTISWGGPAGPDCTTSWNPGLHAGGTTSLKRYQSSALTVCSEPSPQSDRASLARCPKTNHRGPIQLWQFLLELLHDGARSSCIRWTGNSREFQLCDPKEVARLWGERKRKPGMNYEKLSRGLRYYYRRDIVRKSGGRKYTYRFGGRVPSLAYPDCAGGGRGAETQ
# In short: as §1
# [8] = biological target: T5, ELF3 (Homo sapiens, UniProt P78545 1-371); settings: protein: recombinant; tags: N-terminal GST; dsDNA, one strand shown
# T5 sequence: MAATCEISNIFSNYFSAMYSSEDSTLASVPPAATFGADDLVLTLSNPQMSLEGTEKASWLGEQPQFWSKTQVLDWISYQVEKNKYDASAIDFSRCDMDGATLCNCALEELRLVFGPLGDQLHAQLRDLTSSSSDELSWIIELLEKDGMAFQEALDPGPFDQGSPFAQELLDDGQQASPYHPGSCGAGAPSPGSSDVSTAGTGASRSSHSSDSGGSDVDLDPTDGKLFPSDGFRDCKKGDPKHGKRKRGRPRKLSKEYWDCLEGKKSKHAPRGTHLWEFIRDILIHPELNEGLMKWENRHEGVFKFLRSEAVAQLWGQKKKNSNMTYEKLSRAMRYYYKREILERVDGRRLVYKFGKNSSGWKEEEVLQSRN
# In short: as §1
# [9] = biological target: CRX (Homo sapiens, UniProt O43186 1-299); settings: protein: recombinant; tags: N-terminal GST; dsDNA, one strand shown
# In short: as §1
# [10] = biological target: ETV1 (Homo sapiens, UniProt P50549 1-477); settings: protein: recombinant; tags: N-terminal GST; dsDNA, one strand shown
# In short: as §1
# [11] = biological target: T6, ERF (Homo sapiens, UniProt P50548 1-548); settings: protein: recombinant; tags: N-terminal GST; dsDNA, one strand shown
# T6 sequence: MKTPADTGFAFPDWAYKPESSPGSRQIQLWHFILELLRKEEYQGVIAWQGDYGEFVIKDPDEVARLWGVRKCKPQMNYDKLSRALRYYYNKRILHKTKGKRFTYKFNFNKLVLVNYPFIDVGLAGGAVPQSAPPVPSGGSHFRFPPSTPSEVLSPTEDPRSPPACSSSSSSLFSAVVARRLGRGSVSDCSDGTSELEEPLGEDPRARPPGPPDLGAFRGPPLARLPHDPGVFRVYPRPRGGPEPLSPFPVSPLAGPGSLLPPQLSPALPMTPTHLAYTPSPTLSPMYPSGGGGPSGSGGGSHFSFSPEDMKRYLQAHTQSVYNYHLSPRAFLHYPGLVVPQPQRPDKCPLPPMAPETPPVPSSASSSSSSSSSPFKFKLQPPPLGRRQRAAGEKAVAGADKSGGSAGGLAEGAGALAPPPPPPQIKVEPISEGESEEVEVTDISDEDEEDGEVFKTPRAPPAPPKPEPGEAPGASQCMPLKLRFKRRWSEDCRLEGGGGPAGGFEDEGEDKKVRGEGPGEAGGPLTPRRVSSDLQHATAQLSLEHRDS
# In short: as §1
# [12] = biological target: T7, ETV3L (Homo sapiens, UniProt Q6ZN32 1-361); settings: protein: recombinant; tags: N-terminal GST; dsDNA, one strand shown
# T7 sequence: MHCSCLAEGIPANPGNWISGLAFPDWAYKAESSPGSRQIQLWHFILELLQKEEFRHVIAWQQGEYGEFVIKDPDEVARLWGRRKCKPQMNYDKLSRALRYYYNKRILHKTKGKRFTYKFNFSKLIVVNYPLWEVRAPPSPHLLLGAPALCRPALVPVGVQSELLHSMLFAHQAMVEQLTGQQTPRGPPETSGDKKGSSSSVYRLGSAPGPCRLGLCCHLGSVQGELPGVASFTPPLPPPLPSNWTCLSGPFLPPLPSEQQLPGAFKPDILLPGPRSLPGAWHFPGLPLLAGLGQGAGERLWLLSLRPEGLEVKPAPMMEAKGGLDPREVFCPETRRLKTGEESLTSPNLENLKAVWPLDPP
# In short: as §1
# [13] = biological target: T8, ETS2 (Homo sapiens, UniProt P15036 1-469); settings: protein: recombinant; tags: N-terminal GST; dsDNA, one strand shown
# T8 sequence: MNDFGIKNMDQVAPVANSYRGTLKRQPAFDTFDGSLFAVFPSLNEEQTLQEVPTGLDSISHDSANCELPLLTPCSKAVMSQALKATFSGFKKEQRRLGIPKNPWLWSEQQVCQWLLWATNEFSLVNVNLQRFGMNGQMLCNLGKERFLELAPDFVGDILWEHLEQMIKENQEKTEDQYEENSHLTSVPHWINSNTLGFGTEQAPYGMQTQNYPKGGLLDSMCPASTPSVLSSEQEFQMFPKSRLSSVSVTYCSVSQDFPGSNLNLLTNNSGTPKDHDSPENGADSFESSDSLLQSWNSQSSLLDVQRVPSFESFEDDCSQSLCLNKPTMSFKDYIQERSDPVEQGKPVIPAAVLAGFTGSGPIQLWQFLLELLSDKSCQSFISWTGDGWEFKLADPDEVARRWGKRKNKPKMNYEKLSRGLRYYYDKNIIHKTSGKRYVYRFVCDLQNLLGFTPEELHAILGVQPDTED
# In short: as §1
# [14] = biological target: T9, SPDEF (Homo sapiens, UniProt O95238 1-335); settings: protein: recombinant; tags: N-terminal GST; dsDNA, one strand shown
# T9 sequence: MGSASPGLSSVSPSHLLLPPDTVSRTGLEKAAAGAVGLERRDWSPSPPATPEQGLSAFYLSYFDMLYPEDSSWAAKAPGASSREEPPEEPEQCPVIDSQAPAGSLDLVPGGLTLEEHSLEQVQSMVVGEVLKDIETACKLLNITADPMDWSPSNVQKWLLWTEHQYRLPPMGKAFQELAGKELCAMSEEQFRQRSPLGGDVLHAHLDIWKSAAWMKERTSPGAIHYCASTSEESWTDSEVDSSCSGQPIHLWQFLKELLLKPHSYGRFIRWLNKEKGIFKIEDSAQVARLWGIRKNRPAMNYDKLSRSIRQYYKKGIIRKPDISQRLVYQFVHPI
# In short: as §1
# [15] = biological target: T10, ETV7 (Homo sapiens, UniProt Q9Y603 1-341); settings: protein: recombinant; tags: N-terminal GST; dsDNA, one strand shown
# T10 sequence: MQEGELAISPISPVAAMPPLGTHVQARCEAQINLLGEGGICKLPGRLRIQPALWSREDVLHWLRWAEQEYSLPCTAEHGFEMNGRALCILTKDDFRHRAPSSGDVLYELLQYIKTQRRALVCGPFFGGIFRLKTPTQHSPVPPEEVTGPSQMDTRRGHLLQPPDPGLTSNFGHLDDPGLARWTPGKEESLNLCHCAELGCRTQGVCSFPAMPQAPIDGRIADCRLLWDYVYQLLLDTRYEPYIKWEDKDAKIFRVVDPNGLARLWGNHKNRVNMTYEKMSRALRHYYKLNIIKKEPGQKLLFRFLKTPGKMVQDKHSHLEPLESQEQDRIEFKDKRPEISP
# In short: as §1
# [16] = biological target: T11, ELF5 (Homo sapiens, UniProt Q9UKW6-2 1-255); settings: protein: recombinant; tags: N-terminal GST; dsDNA, one strand shown
# T11 sequence: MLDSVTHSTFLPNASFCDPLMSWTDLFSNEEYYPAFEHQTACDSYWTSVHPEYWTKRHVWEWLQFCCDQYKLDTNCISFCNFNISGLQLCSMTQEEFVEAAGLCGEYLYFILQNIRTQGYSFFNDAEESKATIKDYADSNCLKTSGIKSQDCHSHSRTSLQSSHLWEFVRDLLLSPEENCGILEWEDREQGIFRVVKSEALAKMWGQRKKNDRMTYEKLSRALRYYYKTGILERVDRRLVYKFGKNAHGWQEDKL
# In short: as §1
# [17] = biological target: T12, ETV3 (Homo sapiens, UniProt P41162-2 1-143); settings: protein: recombinant; tags: N-terminal GST; dsDNA, one strand shown
# T12 sequence: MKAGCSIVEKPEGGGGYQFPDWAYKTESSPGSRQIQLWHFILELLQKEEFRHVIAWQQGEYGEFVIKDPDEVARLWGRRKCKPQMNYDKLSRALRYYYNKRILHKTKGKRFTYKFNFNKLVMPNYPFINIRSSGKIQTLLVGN
# In short: as §1
# [18] = biological target: ETV6 (Homo sapiens, UniProt P41212 1-452); settings: protein: recombinant; tags: N-terminal GST; dsDNA, one strand shown
# In short: as §1
# Sequence of ELF4 (Q99607 whole entry): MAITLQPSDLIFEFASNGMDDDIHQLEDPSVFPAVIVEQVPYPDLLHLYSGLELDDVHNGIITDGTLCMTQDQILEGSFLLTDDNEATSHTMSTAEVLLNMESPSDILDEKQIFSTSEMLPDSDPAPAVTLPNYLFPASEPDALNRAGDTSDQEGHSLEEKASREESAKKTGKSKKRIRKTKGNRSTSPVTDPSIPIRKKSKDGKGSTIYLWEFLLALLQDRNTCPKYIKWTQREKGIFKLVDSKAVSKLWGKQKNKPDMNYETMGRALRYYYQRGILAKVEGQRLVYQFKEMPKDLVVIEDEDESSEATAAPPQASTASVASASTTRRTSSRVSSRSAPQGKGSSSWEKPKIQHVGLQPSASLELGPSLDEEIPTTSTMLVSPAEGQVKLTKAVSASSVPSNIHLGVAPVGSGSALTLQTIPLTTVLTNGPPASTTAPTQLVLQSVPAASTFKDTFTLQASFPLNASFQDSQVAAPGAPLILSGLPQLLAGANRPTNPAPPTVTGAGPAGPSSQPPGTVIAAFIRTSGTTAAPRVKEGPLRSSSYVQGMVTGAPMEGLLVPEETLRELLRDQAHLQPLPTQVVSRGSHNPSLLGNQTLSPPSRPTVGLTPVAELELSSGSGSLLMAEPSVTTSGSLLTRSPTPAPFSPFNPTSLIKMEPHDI
# Sequence of ETV6 (P41212 whole entry): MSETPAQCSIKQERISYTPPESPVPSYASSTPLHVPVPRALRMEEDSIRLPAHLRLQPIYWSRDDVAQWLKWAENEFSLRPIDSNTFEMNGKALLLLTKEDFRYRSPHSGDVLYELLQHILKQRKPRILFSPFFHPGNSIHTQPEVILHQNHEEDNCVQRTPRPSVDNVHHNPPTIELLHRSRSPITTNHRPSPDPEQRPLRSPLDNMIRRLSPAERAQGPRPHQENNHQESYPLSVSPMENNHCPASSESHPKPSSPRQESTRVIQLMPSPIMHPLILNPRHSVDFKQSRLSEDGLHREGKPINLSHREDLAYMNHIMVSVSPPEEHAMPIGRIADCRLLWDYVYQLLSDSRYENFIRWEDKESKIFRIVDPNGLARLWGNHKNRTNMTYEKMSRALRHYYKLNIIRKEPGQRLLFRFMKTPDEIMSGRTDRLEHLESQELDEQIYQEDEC
# Sequence of HSF1 (Q00613 whole entry): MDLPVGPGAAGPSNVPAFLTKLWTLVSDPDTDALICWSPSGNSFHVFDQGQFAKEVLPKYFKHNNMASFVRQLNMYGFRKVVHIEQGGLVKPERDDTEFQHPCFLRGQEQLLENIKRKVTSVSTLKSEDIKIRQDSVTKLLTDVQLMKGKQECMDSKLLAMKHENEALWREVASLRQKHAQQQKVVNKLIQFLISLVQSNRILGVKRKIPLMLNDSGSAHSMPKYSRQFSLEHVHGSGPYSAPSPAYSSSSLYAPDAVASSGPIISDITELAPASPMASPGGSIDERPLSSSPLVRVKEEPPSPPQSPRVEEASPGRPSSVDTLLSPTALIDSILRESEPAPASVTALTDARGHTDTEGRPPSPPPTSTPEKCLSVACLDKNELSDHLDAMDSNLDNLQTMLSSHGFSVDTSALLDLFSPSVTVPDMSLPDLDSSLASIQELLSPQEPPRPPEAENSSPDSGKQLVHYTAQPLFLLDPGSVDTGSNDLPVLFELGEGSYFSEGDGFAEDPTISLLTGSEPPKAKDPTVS
# Sequence of CRX (O43186 whole entry): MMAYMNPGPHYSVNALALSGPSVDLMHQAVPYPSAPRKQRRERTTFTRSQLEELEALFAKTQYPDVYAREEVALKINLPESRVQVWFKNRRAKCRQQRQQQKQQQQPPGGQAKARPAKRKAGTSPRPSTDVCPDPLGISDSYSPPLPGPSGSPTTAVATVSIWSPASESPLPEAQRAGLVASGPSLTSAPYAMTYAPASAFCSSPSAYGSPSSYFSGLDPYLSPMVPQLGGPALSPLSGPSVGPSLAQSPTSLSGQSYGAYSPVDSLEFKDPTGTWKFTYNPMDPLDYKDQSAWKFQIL
# Sequence of ETV1 (P50549 whole entry): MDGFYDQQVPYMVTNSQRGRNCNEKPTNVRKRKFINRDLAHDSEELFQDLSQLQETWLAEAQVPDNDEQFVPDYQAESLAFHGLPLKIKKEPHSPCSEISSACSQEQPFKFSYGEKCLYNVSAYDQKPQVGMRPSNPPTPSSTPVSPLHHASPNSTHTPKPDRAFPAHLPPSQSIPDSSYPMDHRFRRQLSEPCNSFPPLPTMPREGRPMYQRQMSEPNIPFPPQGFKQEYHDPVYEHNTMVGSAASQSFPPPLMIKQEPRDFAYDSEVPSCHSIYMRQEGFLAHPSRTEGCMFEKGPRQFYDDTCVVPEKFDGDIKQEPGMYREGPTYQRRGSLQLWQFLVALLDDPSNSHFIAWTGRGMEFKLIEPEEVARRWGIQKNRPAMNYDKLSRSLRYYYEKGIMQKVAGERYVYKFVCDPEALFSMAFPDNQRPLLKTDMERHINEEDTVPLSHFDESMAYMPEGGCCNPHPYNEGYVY
# Sequence of ETV5 (P41161 whole entry): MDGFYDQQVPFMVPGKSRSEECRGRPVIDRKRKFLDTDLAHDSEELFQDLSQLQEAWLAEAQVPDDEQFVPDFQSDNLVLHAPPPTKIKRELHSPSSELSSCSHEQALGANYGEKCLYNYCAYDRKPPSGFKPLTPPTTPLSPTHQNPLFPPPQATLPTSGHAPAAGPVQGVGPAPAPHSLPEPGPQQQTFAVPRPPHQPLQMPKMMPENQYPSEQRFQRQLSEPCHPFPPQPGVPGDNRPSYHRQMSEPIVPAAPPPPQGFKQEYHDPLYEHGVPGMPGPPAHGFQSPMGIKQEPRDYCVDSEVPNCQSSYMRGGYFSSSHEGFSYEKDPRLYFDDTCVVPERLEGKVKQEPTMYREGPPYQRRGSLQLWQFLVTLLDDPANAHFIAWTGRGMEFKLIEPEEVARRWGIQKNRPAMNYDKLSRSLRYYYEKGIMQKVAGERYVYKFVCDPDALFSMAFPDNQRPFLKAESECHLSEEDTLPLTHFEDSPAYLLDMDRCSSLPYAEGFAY
sequence,measurement,setting,value
TTAGCT,binding signal,[1],"1.2 fold enrichment (6-mer frequency, TF over GST control)"
same,binding signal,[2],"1.2 fold enrichment (6-mer frequency, TF over GST control)"
same,binding signal,[3],"1.82 fold enrichment (6-mer frequency, TF over GST control)"
same,binding signal,[4],"1.16 fold enrichment (6-mer frequency, TF over GST control)"
same,binding signal,[5],"1.28 fold enrichment (6-mer frequency, TF over GST control)"
same,binding signal,[6],"1.24 fold enrichment (6-mer frequency, TF over GST control)"
same,binding signal,[7],"1.28 fold enrichment (6-mer frequency, TF over GST control)"
same,binding signal,[8],"1.18 fold enrichment (6-mer frequency, TF over GST control)"
same,binding signal,[9],"2.63 fold enrichment (6-mer frequency, TF over GST control)"
same,binding signal,[10],"1.2 fold enrichment (6-mer frequency, TF over GST control)"
same,binding signal,[11],"1.2 fold enrichment (6-mer frequency, TF over GST control)"
same,binding signal,[12],"1.16 fold enrichment (6-mer frequency, TF over GST control)"
same,binding signal,[13],"1.26 fold enrichment (6-mer frequency, TF over GST control)"
same,binding signal,[14],"1.08 fold enrichment (6-mer frequency, TF over GST control)"
same,binding signal,[15],"1.17 fold enrichment (6-mer frequency, TF over GST control)"
same,binding signal,[16],"1.13 fold enrichment (6-mer frequency, TF over GST control)"
same,binding signal,[17],"1.19 fold enrichment (6-mer frequency, TF over GST control)"
same,binding signal,[18],"1.26 fold enrichment (6-mer frequency, TF over GST control)"
